# Assay results from paper PMC4336329 (PLoS ONE, 2015).
# The campaign covered roughly 310,000 compounds. About 14,000 (4.5%) showed an effect of 50% or more. Effects have a minus sign here. The sample holds strong results, similar compounds and a random draw of the others, so the mix is not that of the screen.
# Molecular target: human ether-à-go-go-related gene (hERG) potassium channel (human, UniProt Q12809)
# Test: primary screen, population patch clamp on CHO cells stably expressing hERG; higher = less effect of the substance
# 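Also: peak tail current of the secondary pulse compared with the same well before compound.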
# Chain of human ether-à-go-go-related gene (hERG) potassium channel (Q12809 whole entry, looked up): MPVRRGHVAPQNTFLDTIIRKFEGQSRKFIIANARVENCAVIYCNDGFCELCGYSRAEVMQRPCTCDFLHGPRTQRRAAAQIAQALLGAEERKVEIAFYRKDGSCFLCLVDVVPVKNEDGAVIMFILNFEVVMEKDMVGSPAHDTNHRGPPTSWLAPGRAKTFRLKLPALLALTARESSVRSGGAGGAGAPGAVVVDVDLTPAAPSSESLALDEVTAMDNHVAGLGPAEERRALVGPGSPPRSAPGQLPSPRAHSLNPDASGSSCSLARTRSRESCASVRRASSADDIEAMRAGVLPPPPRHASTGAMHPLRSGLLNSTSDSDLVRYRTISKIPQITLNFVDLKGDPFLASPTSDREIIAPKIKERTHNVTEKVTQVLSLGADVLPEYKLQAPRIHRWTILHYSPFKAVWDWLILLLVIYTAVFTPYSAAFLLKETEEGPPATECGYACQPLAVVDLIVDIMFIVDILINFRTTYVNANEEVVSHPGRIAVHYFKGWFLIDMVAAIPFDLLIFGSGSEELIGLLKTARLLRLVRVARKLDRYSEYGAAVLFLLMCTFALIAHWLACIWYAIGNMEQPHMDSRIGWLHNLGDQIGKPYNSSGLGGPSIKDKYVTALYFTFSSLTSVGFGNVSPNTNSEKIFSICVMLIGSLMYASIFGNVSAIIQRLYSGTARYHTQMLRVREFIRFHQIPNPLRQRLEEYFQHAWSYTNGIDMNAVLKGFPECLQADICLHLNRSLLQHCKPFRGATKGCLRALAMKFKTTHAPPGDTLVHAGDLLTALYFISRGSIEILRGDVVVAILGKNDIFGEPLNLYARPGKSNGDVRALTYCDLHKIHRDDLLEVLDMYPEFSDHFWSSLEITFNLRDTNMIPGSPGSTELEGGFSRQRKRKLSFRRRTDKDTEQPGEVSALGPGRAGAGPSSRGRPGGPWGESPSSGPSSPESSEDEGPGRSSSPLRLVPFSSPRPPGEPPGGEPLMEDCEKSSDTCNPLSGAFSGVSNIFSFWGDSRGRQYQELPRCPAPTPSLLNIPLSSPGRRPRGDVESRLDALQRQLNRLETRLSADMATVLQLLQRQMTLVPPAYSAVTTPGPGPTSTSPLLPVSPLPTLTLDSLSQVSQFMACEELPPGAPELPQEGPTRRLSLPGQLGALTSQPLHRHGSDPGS
row,SMILES,"hERG current change (%, negative = inhibition) at 10uM"
1,Cc1nonc1C1CCCN1Cc1cn[nH]c1-c1ccc2c(c1)OCO2 (stereo not drawn),-25.6%
2,COc1cc(-c2nc(CN3CCCCC3CCNC(C)=O)c(C)o2)ccc1F (stereo not drawn),-66.6%
3,Cc1ccccc1NCC(=O)N/N=C\c1ccc2c(c1)OCO2,-0.637%
4,COC(=O)Cn1c2ccc(C)cc2c2nc(C)sc21,-7.39%
5,Fc1ccccc1C1c2[nH]c3ccccc3c2CCN1Cc1ccoc1 (stereo not drawn),-51.7%
6,CC(C)N(Cc1cn[nH]c1-c1ccc(-c2ccccc2)cc1)Cc1nccn1C,-71.9%
7,O=C(NCc1ccccn1)c1cn(-c2ccccc2)nc1-c1ccc(Cl)cc1,-1.67%
8,O=C1NNC(=O)C1c1ccccc1,25.7%
9,Cc1ccc(NC(=O)COc2coc(CN3CCN(c4ccccc4)CC3)cc2=O)cc1,1.7%
10,CN=C1SC(C(=O)O)CC(=O)N1C (stereo not drawn),19.1%
11,Cc1onc(-c2ccccc2Cl)c1C(=O)OCc1nnc(-c2ccccc2)o1,-16.7%
12,CCOC(=O)c1ccc(NC(=O)Nc2ccc3c(c2)OCCO3)cc1,10.6%
13,CC(C)CCn1c(Sc2nc3ccccc3o2)nc2c1c(=O)[nH]c(=O)n2C,-20.8%
14,CCOCCCNC(=O)c1ccc2nc(-c3ccc(OC)c(OC)c3)c(-c3ccc(OC)c(OC)c3)nc2c1,6.99%
15,Cc1cc(C)nc(OC(C(=O)O)C(OCCc2ccccc2)(c2ccccc2)c2ccccc2)n1 (stereo not drawn),16.3%
16,COc1ccc(-c2noc(CCC(=O)NCCc3cccc(C)c3)n2)cc1,-0.562%
17,CCc1ccc(NC(=O)C(=O)N/N=C(\C)CC(=O)Nc2ccccn2)cc1,-8.33%
18,COCCN1C(=O)C(=O)/C(=C(/O)c2ccc(S(=O)(=O)N3CCOCC3)cc2)C1c1ccc(O)cc1 (stereo not drawn),3.78%
19,Cn1c(CCN2CCOCC2)nc2cc(NC(=O)COc3ccc(Cl)cc3)ccc21,-55.4%
20,CN(C)S(=O)(=O)N1CCCC(C(=O)c2ccc(-c3ccccc3)c(F)c2)C1 (stereo not drawn),7.39%
21,Cc1cc(NC(=O)c2ccc3nc(-c4ccccc4)c(-c4ccccc4)nc3c2)no1,6.59%
22,Cc1ccc(S(=O)(=O)N(c2cccc(C(F)(F)F)c2)C2C=CS(=O)(=O)C2)cc1 (stereo not drawn),6.3%
23,O=[N+]([O-])c1cc2c(c(CSc3nnc4ccccn34)c1)OCOC2,-12.4%
24,COc1ccc2c(c1)c(C(=O)OCCN(C)C)c(C)n2C.Cl,-1.4%
25,Cc1ccc(NC(=O)CN2CCN(Cc3ccccc3)CC2)c(Br)c1.Cl,-72.5%
26,CCCC(C)C1(CC)C(=O)NC(=Nc2ccc(F)cc2)NC1=O (stereo not drawn),17.5%
27,CC1=C(C(=O)OCc2ccccc2)C(c2ccsc2)NC(=O)N1C (stereo not drawn),-37.7%

row,SMILES,"hERG current change (%, negative = inhibition) at 10uM"
1,Cn1c(CCn2ccccc2=O)nc2cc(NC(=O)COc3ccccc3)ccc21,-40.6%
2,CSc1ccc(CN(C)CC(=O)Nc2ccc(NC(C)=O)cc2)cc1,-25.8%
3,CCn1cc(C(=O)N2CCN(c3ccc(F)cc3)CC2)c2cc(OC)c(OC)cc2c1=O,-69.5%
4,Cc1ccccc1OCCC(=O)OCC(=O)NCCNC(=O)COC(=O)CCOc1ccccc1C,4.47%
5,CCOc1ccc(CNC(=O)CCC(=O)N2Cc3ccccc3Oc3ncccc32)cc1,-51.1%
6,COc1ccc(NC(=O)c2cn(CCC#N)nc2-c2cccs2)cc1,-11.3%
7,COc1ccc(/C=C(/NC(=O)c2ccccc2)C(=O)NCCCn2ccnc2)cc1OC,19%
8,CCC1CCCCN1S(=O)(=O)c1ccc(C(=O)N(CCCN(C)C)c2nc3cc4c(cc3s2)OCO4)cc1.Cl (stereo not drawn),-56%
9,N#Cc1ccc(Oc2ccc(S(=O)(=O)N3CCCCC3)cn2)cc1,-24.7%
10,COc1ccc(C(=O)N/C(=C\c2cn(C)c3ccccc23)C(=O)NCCCn2ccnc2)cc1,26.3%
11,COc1ccccc1CNC(=O)C1CCN(S(=O)(=O)c2cccc([N+](=O)[O-])c2)CC1,-3.34%
12,O=C(NCCN1CCOCC1)c1cc2ccccc2oc1=O,-1.87%
13,NC(=O)C(c1ccc(Cl)cc1)c1ccc(Sc2ccc(Cl)cc2)nn1 (stereo not drawn),-9.96%
14,NC(=O)[C@@H]1CCCN1Cc1nc(-c2ccc(C(F)(F)F)cc2)no1,-5.68%
15,CC(C)Cn1c(N)c(C=O)c(=O)n(C)c1=O,26.4%
16,CCCN1CCN(S(=O)(=O)c2ccc(-n3cnnn3)cc2)CC1,-28%
17,NC(=O)c1ccc(-n2nnnc2SCC(=O)Nc2ccccc2)cc1,14.3%
18,CC(OC(=O)c1ccc(Cl)c(S(=O)(=O)N2CCOCC2)c1)C(=O)NC1CCCCC1C (stereo not drawn),-35.9%
19,Cc1ccc(Oc2ncc(CN3CCOCC3)s2)cc1,3.3%
20,CN(CC(=O)NC1CC(C)(C)NC(C)(C)C1)S(=O)(=O)c1ccc(Br)cc1,-2.22%
21,Cc1ccc(C(=O)NC(=S)Nc2cc(C(F)(F)F)ccc2Cl)cc1,20.3%
22,CCN(Cc1ccc(NC(C)=O)cc1)CC1CCCN(CCc2cccc(F)c2)C1 (stereo not drawn),-24.4%
23,COc1ccc(CCNC(=S)NC(=O)c2cccc(Cl)c2)cc1OC,1.73%
24,COCCn1c(C(C)C)nc2ccccc21,4.45%
25,COCCNC(=O)C1CC(c2cccc([N+](=O)[O-])c2)=NO1 (stereo not drawn),15.8%
26,CCOC(=O)C1CCCN(Cc2cn[nH]c2-c2ccc(F)cc2F)C1 (stereo not drawn),-2.03%
27,O=C(C1CC(=O)N(c2ccc(F)cc2)C1)N1CCC(c2nc3ccccc3[nH]2)CC1 (stereo not drawn),-63.8%
